Here are results for 35 molecules from PubChem BioAssay (NCATS).

Records with an inconclusive call do not appear. Entries that show only a call come without a potency. A number with no mark means an inactive call. Calls of active or inactive are those of the source. The call rests on the fitted dose curve; in most records, active means well fitted inhibition curve with a large enough effect; inconclusive means small, poorly fitted or top-dose-only effect; inactive means flat fitted curve, though single readings scatter.

Sequence of Calcium and integrin-binding protein 1 (Homo sapiens) (Q99828 whole entry, looked up): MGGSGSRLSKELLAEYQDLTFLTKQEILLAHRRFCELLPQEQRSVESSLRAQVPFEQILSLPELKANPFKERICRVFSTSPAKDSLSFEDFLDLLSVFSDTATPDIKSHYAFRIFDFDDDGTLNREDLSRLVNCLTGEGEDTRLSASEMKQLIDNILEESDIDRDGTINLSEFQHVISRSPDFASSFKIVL

The assay has as its target Calcium and integrin-binding protein 1 (Homo sapiens) (UniProt Q99828). Nature of the assay: Primary qHTS for Identification of Calcium Integrin Binding Protein 1 (CIB1) Competitor (AID 1508620).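 Further: GST tagged CIB1 binding a fluorescein labelled alphaIIb integrin peptide tracer; top concentration of the series differs between compounds.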 To be noted: CIB1-GST / FITC-alphaIIb peptide fluorescence polarization; series mostly up to 114 µM. In a few lines: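 Fluorescence polarization competition: CIB1-GST (1 uM final) preincubated with compound 15 min at room temperature, then FITC-labeled alphaIIb peptide (100 nM final) added for another 15 min. Polarization read at Ex 480/Em 540.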
(In general: Quantitative high-throughput screening tests each substance at several concentrations.)
With `COC(=O)[C@@]12C(=O)C(C)C(=O)[C@]1(C)C(C)=C[C@H]1[C@]3(C=O)CC[C@H](OC(C)=O)C(C)(C)[C@H]3CC[C@@]12C` (stereo not given in full), the Potency result was “inactive”.
As to `C[C@]12CC[C@H]3[C@@H]([C@H](O)CC4=CC(=O)CC[C@@]43C)[C@@H]1CC[C@@H]2O`, the Potency result was “inactive”.
On the same count and under the same terms, the entry for `Clc1ccc(N2C[C@H]3CC[C@@H](C2)N3)nn1` is “inactive”; for `COCC1OC(=O)c2coc3c2C1(C)C1=C(C3=O)C2CCC(=O)C2(C)CC1O` (stereo not given) it is “inactive”; for `Cc1c(Cl)cccc1S(=O)(=O)Nc1nc(CC(=O)N2CCN(C)CC2)cs1` it is “inactive”.
The same measure, in the same setting: the same measure for `CC(N)Cc1c[nH]c2ccccc12` (stereo not given): “inactive”.
As for `OC1(c2ccc(Cl)cc2)c2ccccc2C2=NCCN21` (stereo not given), the Potency result was “inactive”.
Regarding `CCc1[nH]c2ccc(OC)cc2c1CCN(C)C`, the Potency entry was “inactive”.
On the same count and under the same terms, the entry for `COC1CC(O[C@H]2CC[C@]3(C=O)C4CC[C@]5(C)[C@@H](C6=CC(=O)OC6)CC[C@]5(O)[C@@H]4CC[C@]3(O)C2)OC(C)C1O[C@@H]1O[C@H](CO)[C@@H](O)[C@H](O)[C@H]1O` (stereo not given in full) is “inactive”.
As to `CN1C(=O)c2ccccc2NC(=O)[C@]12O[C@@H]2c1ccccc1`, the Potency entry was “inactive”.
Consider `C[C@@]12C[C@@H](c3ccoc3)OC(=O)C1CC[C@]1(C)[C@H]2[C@H]2C=C[C@]1(O)C(=O)O2` (stereo not given in full), for which the Potency result is “inactive”.
Still for that read-out and setting: the same measure for `CC(CCc1ccc(O)cc1)O[C@@H]1O[C@H](CO[C@H]2OC[C@](O)(CO)[C@H]2O)[C@@H](O)[C@H](O)[C@H]1O` (stereo not given in full): “inactive”; for `COC1CC(OC2CCC3(C)C(=CCC4C3CCC3(C)C(C(C)OC5OC(COC6OC(CO)C(O)C(O)C6O)C(O)C(O)C5O)CCC43O)C2)OC(C)C1OC1OC(C)C(O)C(OC)C1O` (stereo not given): “inactive”.
The same measure, in the same setting: the same measure for `C[C@@H]1C(=O)O[C@H]2[C@H](O)[C@@]34[C@@H]5OC(=O)[C@@]3(O[C@@H]3OC(=O)[C@@H](O)[C@@]34[C@H](C(C)(C)C)[C@H]5O)[C@@]12O`: “inactive”; for `COc1cc(CCNCc2ccccc2O)c(OC)cc1C#N`: “inactive”.
As to `CC(=O)OC12C(O)C(C)C3(O)C4C=C(C)C(=O)C4CC(CO)=CC3C1C2(C)C` (stereo not given), the Potency entry is “inactive”.
As for `COC1CC(OC2CCC3(C)C(CCC4C3CCC3(C)C(C5=CC(=O)OC5)C(OC(C)=O)CC43O)C2)OC(C)C1OC1OC(CO)C(O)C(O)C1O` (stereo not given), the Potency result was “inactive”.
Still for that read-out and setting: the entry for `CC1=CC2/C=C(\C)CCC(O)C3OC(C)(C)OC3CC(=O)OC23C(=O)NC(CC(C)C)C3C1C` (stereo not given) is “inactive”.
Same read-out and setting: the same measure for `CC(=O)OC1CC(O)C(C)(C)C2CC(OC(C)=O)C3(C)C(CCC4(C)C(c5ccoc5)C(=O)C5OC543)C12C` (stereo not given): “inactive”.
On the same count and under the same terms, the entry for `Cc1cc(C(=O)CN2CCCC2)c(C)n1-c1ccc(F)cc1` is “inactive”; for `COc1cc(C(=O)O[C@H]2[C@@H]3C=CO[C@@H](O[C@@H]4O[C@H](CO)[C@@H](O)[C@H](O)[C@H]4O)[C@@H]3[C@@]3(CO)O[C@@H]23)ccc1O` it is “inactive”.
On to `Oc1ccc2c3c1O[C@H]1[C@H](N(CCCl)CCCl)CC[C@@]4(O)[C@@H](C2)N(CC2CC2)CC[C@]314`, for which the Potency result was “inactive”.
Turning to `CCCCCOc1cc2c(cc1-c1cc(/C=C/C(=O)O)ccc1O)C(C)(C)CCC2(C)C`, the Potency result is “inactive”.
Turning to `CC(=O)O[C@H]1C[C@@H](OC(C)=O)C(C)(C)C2C[C@@H](O)[C@]3(C)C(CC[C@@]4(C)[C@H](C5=CC(=O)OC5O)C[C@H]5O[C@]543)[C@]21C` (stereo not given in full), the Potency entry is “inactive”.
On to `N#CC(OC1OC(COC2OC(CO)C(O)C(O)C2O)C(O)C(O)C1O)c1ccccc1` (stereo not given), for which the Potency entry was “inactive”.
As for `CO[C@@H]1[C@H](O)[C@@H](O[C@@H]2C[C@H]3CC[C@@H]4C(CC[C@]5(C)[C@@H](C6=CC(=O)OC6)CC[C@]45O)[C@@]3(C)[C@H](O)C2)O[C@H](C)[C@@H]1O[C@@H]1O[C@H](CO)[C@@H](O)[C@H](O)[C@H]1O` (stereo not given in full), the Potency result is “inactive”.
The same measure, in the same setting: the entry for `CN[C@H]1[C@H](O)[C@H](O[C@@H]2[C@@H](O)[C@H](O[C@H]3O[C@H]([C@H](C)O)[C@@H](O)[C@H](O)[C@H]3N)[C@@H](N)C[C@H]2N)OC[C@@]1(C)O` is “inactive”.
Regarding `CC(C)C1(OO)C=C2C(=O)CC3C(C)(C(=O)O)CCCC3(C)C2CC1` (stereo not given), the Potency result was “inactive”.
Consider `CCc1c(C(=O)C(N)=O)c2c(OCC(=O)OC)cccc2n1Cc1ccccc1`, for which the Potency result was “inactive”.
With `CC(=O)OC1CC(O)C2(C)C(CC(OC(C)=O)C3(C)C2CCC2(C)C(c4ccoc4)C(=O)C4OC423)C1(C)C` (stereo not given), the Potency entry is “inactive”.
For the molecule `C=CC(C)(C)c1[nH]c2cccc3c2c1C[C@@H]1[C@@H]3[C@@H](OC(C)=O)[C@H](C)CN1C`, the Potency result is “inactive”.
Still for that read-out and setting: the entry for `C=C(C)[C@H]1O[C@H]2CC[C@@]3(C)[C@@](O)(CC[C@H]4[C@@H]5OC(C)(C)[C@H]6C[C@@H]7C(=C)Cc8c(Cl)cc9[nH]c(c5c9c8[C@@]76O)[C@@]43C)[C@]23O[C@@H]3[C@H]1O` is “inactive”; for `CN(C(=O)Cc1ccccc1)C(CN1CCCC1)c1ccccc1` (stereo not given) it is “inactive”.
Still for that read-out and setting: the same measure for `C[C@H]1O[C@@H](O[C@H]2C[C@@H](O)[C@]3(CO)C4C(CC[C@]3(O)C2)[C@@]2(O)CC[C@H](C3=CC(=O)OC3)[C@@]2(C)C[C@H]4O)[C@@H](O)[C@@H](O)[C@H]1O` (stereo not given in full): “inactive”.
For `C=CC(C)(O)CC/C=C(\C)C(=O)O[C@H]1[C@H](O)[C@@H](CO)O[C@@H](OC(=O)[C@]23CCC(C)(C)CC2C2=CCC4[C@@]5(C)CC[C@H](O[C@@H]6O[C@H](CO[C@@H]7OC[C@H](O)[C@H](O)[C@H]7O[C@@H]7OC[C@@H](O)[C@H](O)[C@H]7O)[C@@H](O)[C@H](O)[C@H]6O)C(C)(C)C5CC[C@@]4(C)[C@]2(C)CC3)[C@@H]1OC1OC(C)C(O[C@@H]2OC[C@@H](O)[C@H](O[C@@H]3OC[C@@H](O)[C@H](O)[C@H]3O)[C@H]2O)C(O)C1O` (stereo not given in full), the activity change, negative = inhibition was -11.1% [at 12.4 µM].
